61 molecules from PubChem BioAssay AID504408 (Broad Institute, 2011) can be followed below.

Screen size: about 300,000 compounds; about 5,200 (1.7%) were called active. The sample as a whole holds a higher share of actives than the screen did. A number with no mark means an inactive call.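 The calls were made as follows: active = mean replicate activation of at least 50% with a set share of replicates each reaching 50%; inconclusive = only one of those two conditions met; inactive = mean below 50% and too few replicates reaching it.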

This assay in a line: HSF-1 activators, primary screen, NIH3T3-HGL cells, MG132 stress, luminescence, single point (AID 504408).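 Also: 0% = median of the neutral control wells and 100% = twice that signal.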 The note with it: NIH3T3-HGL HSF-1 luciferase reporter, MG132, 8 h; at 9 µM; active compounds read high; 100% = twice DMSO control signal. On the technique in general: Reporter assays use an easily measured gene product as a stand-in for the process of interest.
For `O=C(NCCCN1CCCC1=O)c1ccc(S(=O)(=O)Nc2ccccc2)cc1`, the activation is 16.8%. For `Cc1cc(C)cc(N(CC(=O)NCCSCc2ccco2)S(C)(=O)=O)c1` the value was 9.37%. Consider `COc1cc2ccccc2cc1C(=O)Nc1nc(C)c(C(C)=O)s1`, for which the activation is 23.8%. For `CC(=O)c1ccc(NC(=O)C2CCCN2S(=O)(=O)c2cccs2)cc1` (stereo unspecified) the value was -4.67%. For `COc1ccc(C(=O)CN2C(=O)NC3(CCc4ccccc43)C2=O)c(OC)c1` (stereo unspecified) the value was -14%; for `CCCCOc1ccc(-c2nnc(-c3ccco3)o2)cc1`, 79.3% (active); for `Cc1cc(NC(=O)CSc2nc3cc(Cl)ccc3c(=O)n2Cc2ccco2)no1`, 1.94%. Regarding `O=C(CNC(=O)c1cccnc1)N/N=C/c1cccnc1`, the activation was -3.13%. Consider `Cc1csc(NC(=O)C2=COCCO2)n1`, for which the activation was 13%.

`Cc1cc(C)n2nc(C(=O)OCC(=O)N(CCC#N)c3ccc(F)cc3)nc2n1`: the activation is 12.7%.

`COc1cc(/C=N/NC(=O)c2cc(-c3ccccc3C)nc3ccccc23)cc(OC)c1O`: the activation is 18.6%. For `O=C(OCc1ccc(-c2ccccc2)cc1)c1cccc(O)c1` the value was 6.99%; for `O=C(Nc1ccccc1-c1nc2ccccc2[nH]c1=O)c1cccs1`, -0.37%; for `Cc1ccc(-c2nn(-c3ccccc3)cc2C(=O)NCCCN2CCCC2=O)cc1`, -4.32%. For `Cc1ccc(N/C=C/C(=O)c2ccccc2)cc1C` the value was 77.8% (active); for `CCOC(=O)/C(C#N)=C/c1ccc(N2CCN(Cc3ccccc3)CC2)cc1`, -3.55%. Take `Cc1ccc(-c2c3c(=O)n(C)c(=O)n(C)c3cn2-c2ccccc2O)cc1`: the activation is 3.5%. Regarding `COc1ccc2c(c1)CCc1c(C(=O)N3CCc4ccccc4C3)noc1-2`, the activation is 6.07%. For `CCN(C(=O)CSc1ncnc2c1cnn2-c1ccccc1)C1CCS(=O)(=O)C1` (stereo unspecified) the value was -4.69%. For `Cc1cc(Oc2ccc(Cl)cc2)nc(SCC(=O)c2ccccc2)n1` the value was 2.82%. For `CCOC(=O)C/C(C)=N\Nc1ccc([N+](=O)[O-])cc1[N+](=O)[O-]` the value was 1.63%. Regarding `Cn1c(CCN2CCCCCC2)nc2cc(NC(=O)Nc3ccccc3)ccc21`, the activation is 276% (active).

In the case of `COC(=O)c1c(C)[nH]c(C(=O)/C=C/c2ccc(Cl)cc2)c1C`, the activation was 75.6% (active). For `CCOC(=O)c1ccc(CS(=O)c2ccc(Cl)cc2)o1` (stereo unspecified) the value was 8.33%; for `CN(C(=O)CN1C(=O)NC(C)(CCc2ccccc2)C1=O)c1ccccc1` (stereo unspecified), 5.79%; for `CCCNC(=O)CCn1cc(-c2ccc(OC)cc2)nc1CCN`, -10.4%.

On to `COc1ccc(C(=O)n2nc(C)c(Br)c2C)cc1OC`, for which the activation is 6.57%.

On to `COc1ccc(-n2c(SCC(=O)NCc3ccco3)nnc2-c2c[nH]c3ccccc23)cc1`, for which the activation was 7.75%. For `CCN1C(=O)[C@@H]2[C@@H](c3ccc(-c4ccccc4)cc3)N3CCCC[C@@]3(C(=O)OC)[C@@H]2C1=O` the value was 16.1%; for `Nn1cnnc1N/N=C/c1cc([N+](=O)[O-])c(Cl)cc1Cl`, 56.4% (active). For the molecule `Cc1ccc(CSCC(=O)N(C)CC(=O)Nc2ccc(C)cc2)cc1`, the activation is -77.8%. For `O=C(Cc1ccc(S(=O)(=O)N2CCOCC2)s1)NCCOc1ccccc1F` the value was 3.3%; for `Cc1ccccc1NC(=O)c1ccccc1NS(=O)(=O)c1cccc2cccnc12`, -9.95%. For `COc1ccc(C2=NN(c3ccccc3)C(c3cccs3)C2)cc1` (stereo unspecified) the value was 50.9% (active). For `CC(=O)CC(CC(=O)NC1CCCCC1)c1ccccc1` (stereo unspecified) the value was -2.27%. With `NS(=O)(=O)c1ccc(CCNC(=O)CN2C(=O)c3ccccc3S2(=O)=O)cc1`, the activation was -4.15%. `O=C(Nc1cc(S(=O)(=O)N2CCOCC2)ccc1OCC(F)(F)F)c1ccc(N2CCCC2=O)cc1`: the activation was -1.99%.

Turning to `COc1cccc(Nc2nc(N)c([N+](=O)[O-])c(NCc3ccco3)n2)c1`, the activation was 27.8%. Turning to `COc1ccc(C(=O)NC(=S)N2CCCCC2c2cccnc2)cc1OC` (stereo unspecified), the activation is 60.1% (active). For `Cc1sc2ncnc(N3CCC(C(=O)NNC(=O)c4ccc(F)cc4)CC3)c2c1C` the value was -17.9%. For `Clc1ccc(COn2c(-c3ccc(Cl)cc3Cl)nc3ncccc32)cc1` the value was -4.74%; for `Clc1ccc2nc(CSc3ccccc3)cn2c1`, 70.2% (active). For `Cc1ccc(N2C(=O)SC(N(CC(=O)O)c3ccc(C)cc3)C2=O)cc1` (stereo unspecified) the value was 96.4% (active); for `CC(C)NC(=S)N1CCN(C(c2ccccc2)c2ccccc2)CC1`, 13.7%.

On to `NC(=O)COC(=O)/C=C/c1ccc2ccccc2n1`, for which the activation is -46.9%. Turning to `COc1ccc(S(=O)(=O)Nc2ccc3c(c2)OCO3)cc1Cl`, the activation was -5.83%.

`O=C1CC(c2ccccc2)CC(O)=C1C=NCCN1CCOCC1` (stereo unspecified): the activation was -5.8%. As for `COc1cccc(/C=C/C(=O)OCC(=O)N2CCCc3ccccc32)c1`, the activation was -15.2%. As to `CCOC(=O)c1sc(C)c2c1NC(C)(c1cccc3ccccc13)NC2=O` (stereo unspecified), the activation was 97.8% (active). For `COc1ccc(C2=NN(C(=O)c3cccnc3)C(c3ccccc3)C2)cc1` (stereo unspecified) the value was 4.6%. For `O=C(NCCC1CCCCN1S(=O)(=O)c1cccs1)C(=O)Nc1ccc(F)cc1F` (stereo unspecified) the value was -7.29%; for `O=C(/C=C/c1ccc(OCc2c(F)cccc2Cl)cc1)N1CCOCC1`, 67.7% (active); for `Cc1cc(C(=O)N/N=C/c2ccc(N3CCOCC3)cc2)c(C)o1`, -5.06%. For `Cc1c(C)n2c(SCC(=O)NC3CCCC3)nnc2[nH]c1=O`, the activation was -15.2%.

On to `CCOc1ccc(CCNC(=O)COC(=O)C2CCN(c3ccc(C(F)(F)F)cn3)CC2)cc1OCC`, for which the activation is 2.31%. Regarding `COc1ccc(/C=C/C(=O)OCC(=O)Nc2cccc(Oc3ccccc3)c2)c(OC)c1`, the activation was 35.6%. For `Cc1ccccc1Nc1nc(N)nc(CSc2nnc3ccccn23)n1` the value was -3.03%; for `CSc1ccc(S(=O)(=O)NCC(=O)OCC(=O)NC2(C#N)CCCCC2)cc1[N+](=O)[O-]`, 1.77%.

Turning to `CN(C)CCCNC(=O)/C=C/c1ccc(OCc2c(F)cccc2Cl)cc1`, the activation is -16.4%. For `CN(C)CCCn1c(N)c(C#N)c2nc(C#N)c(C#N)nc21` the value was 76.2% (active); for `CC(/C=N/NC(=O)c1ccncc1)=C\c1ccco1`, 27.6%.
